The panel holds about 79,000 compounds, 15% with a hit somewhere; the sample as a whole holds those more often. Cut-off read from the data, not from the text of the source: active = growth inhibition above about 70%; inactive = the rest.
Columns and labels:
[1] = NCI Yeast Anticancer Drug Screen. Data for the rad50 strain (AID 155);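 note: 0% = growth of vehicle-only cultures of the same strain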; settings: S. cerevisiae rad50 strain growth inhibition; at 50.0 µM; stronger effect = higher value
Summary of the method: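 Vehicle-treated cultures provide the reference for the growth inhibition reported for compound-exposed, repair-deficient yeast.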

[2] = NCI Yeast Anticancer Drug Screen. Data for the mec2-1 strain (AID 157); settings: S. cerevisiae mec2-1 strain, at 50.0 µM, stronger effect = higher value
Summary of the method: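 Test agents were screened against the mec2-1 yeast strain, with defined DNA repair or cell cycle alteration. Growth was scored as inhibition against vehicle-only controls.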

[3] = NCI Yeast Anticancer Drug Screen. Data for the sgs1 mgt1 strain (AID 161);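 note: 0% = growth of cultures given vehicle only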; settings: S. cerevisiae sgs1 mgt1 strain, at 50.0 µM, stronger effect = higher value
Summary of the method: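 Mutant yeast exposed to compound; growth scored against vehicle-only wells.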

[4] = NCI Yeast Anticancer Drug Screen. Data for the cln2 rad14 strain (AID 165);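 note: 0% = growth equal to vehicle treated cultures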; settings: S. cerevisiae cln2 rad14 strain, at 50.0 µM, stronger effect = higher value
Summary of the method: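 Growth of compound-exposed yeast (cln2 rad14 genotype) measured and expressed as inhibition relative to vehicle.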

[5] = NCI Yeast Anticancer Drug Screen. Data for the bub3 strain (AID 167); settings: S. cerevisiae bub3 mutant strain, at 50.0 µM, stronger effect = higher value
Summary of the method: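 Mutant yeast screening strain plus compound; vehicle-treated cultures serve as the 0% inhibition reference.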

[6] = NCI Yeast Anticancer Drug Screen. Data for the mlh1 rad18 strain (AID 175); settings: S. cerevisiae mlh1 rad18 strain growth inhibition; at 50.0 µM; stronger effect = higher value
Summary of the method: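 In this whole-cell yeast screen, a strain with altered DNA damage repair is challenged with compound, and its growth is measured against matched vehicle-treated controls.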

Measured: growth inhibition

CNc1ncnc2nc(C)c(C)nc12
inactive: [1] -14.1% | [2] 35.6% | [3] -7.4% | [4] 8.4% | [5] -6.05% | [6] 18.7%

CCOC(=O)c1cc2ccccc2nc1N
inactive: [1] 0% | [2] 3.45% | [3] -7.15% | [4] -21.5% | [5] -17.1% | [6] 1.1%

O=P(CCC(CC(F)(F)C(F)(F)C(F)(F)C(F)(F)C(F)(F)C(F)(F)C(F)(F)F)P(=O)(N1CC1)N1CC1)(N1CC1)N1CC1 (stereo not drawn)
inactive: [1] 5.1% | [2] 3.5% | [3] -1.6% | [4] -5.1% | [5] -0.35% | [6] 2.35%

COC(=O)OCC1OC(OC(C)=O)C2OC(=O)OC12 (stereo not drawn)
inactive: [1] 8.55% | [2] -16.9% | [3] -16.7% | [4] 5.45% | [5] 2.35% | [6] -3.15%

CC(C)N(C(=O)c1cccc2ccccc12)C(C)C
inactive: [1] 16.4% | [2] 6.95% | [3] 8.35% | [4] 4.55% | [5] 8% | [6] 32.2%

CC1=CCC2N=C(c3ccccc3)CC2(C)C1=O (stereo not drawn)
inactive: [1] 27.4% | [2] 21.6% | [3] 24.3% | [4] -11.3% | [5] -46.2% | [6] -16.6%

COc1cccc([N+](=O)[O-])c1
inactive: [1] 18.3% | [2] 32.2% | [3] -14.8% | [4] -5.9% | [5] -0.9% | [6] 5.75%

COc1cc(Cl)ccc1NC(=O)Oc1ccc2ccccc2c1
inactive: [1] 11.8% | [2] 14.2% | [3] 13% | [4] 9.2% | [5] 14.4% | [6] 9.4%

COC(=O)C(NC(=O)C(=O)NC(C(=O)OC)C(C)(C)S)C(C)(C)S (stereo not drawn)
inactive: [1] 3.85% | [2] -9.1% | [3] -2.3% | [4] -12.7% | [5] -5% | [6] 4.25%

Oc1ccc(Cl)cc1Cc1cc(Cl)cc(Cc2cc(Cl)cc(Cc3cc(Cl)cc(Cc4cc(Cl)ccc4O)c3O)c2O)c1O
inactive: [1] -31.2% | [2] 0.5% | [3] -5.4% | [4] -16.6% | [5] -26% | [6] -27.1%

Clc1cccc2nsnc12
inactive: [1] 12.9% | [2] -12.1% | [3] -3.15% | [4] -49% | [5] 5.15% | [6] 6.1%

CN(C)N1C(=O)c2ccccc2NC1c1ccccc1 (stereo not drawn)
inactive: [1] -19.2% | [2] -1.35% | [3] 29.6% | [4] 2% | [5] 18.9% | [6] 5.15%

Cc1cc(N=C2C=C(Nc3cc(C)on3)C(=O)c3ccccc32)no1
inactive: [1] -8.9% | [2] -1.25% | [3] -21.4% | [4] 1.05% | [5] -14.7% | [6] 6.05%

O=C1[C@@H](c2ccc(Cl)cc2)[C@H]2CC=C[C@H]2N1O
inactive: [1] 8.65% | [2] -21.4% | [3] -13.8% | [4] 15.4% | [5] -13.4% | [6] -2.25%

O=C(NCCNC(=O)c1cc(Cl)cc(Cl)c1O)c1cc(Cl)cc(Cl)c1O
inactive: [1] -1.35% | [2] 11.4% | [3] 9.3% | [4] -18.4% | [5] -4.9% | [6] 21.8%

COc1cccc(OC)c1/C=C1\N=C(c2ccccc2)OC1=O
inactive: [1] -1.4% | [2] -1.4% | [3] 2.55% | [4] -56.9% | [5] 5.55% | [6] -9.25%

Cc1cc2c(C)nn(Cc3ccccc3)c2c(C(=O)O)c1C
inactive: [1] 10.6% | [2] 7.05% | [3] 1.15% | [4] 2.95% | [5] 9.95% | [6] 26.8%

O=C(O)c1ccc(O)c2ccccc12
inactive: [1] -21.9% | [2] -21.2% | [3] -15.4% | [4] -24.7% | [5] -13.1% | [6] -21.9%

CCCC(C)(C#N)c1ccc(OC)cc1 (stereo not drawn)
inactive: [1] 33.8% | [2] 13.2% | [3] 31.6% | [4] 1.65% | [5] 32.4% | [6] -11.8%

C=C1CC[C@H]2C(C)=CC[C@H]3C(=C)C(=O)O[C@@H]3[C@@H]12
inactive: [1] -36.4% | [2] -17% | [3] -24.1% | [4] -3.9% | [5] -15.4% | [6] -6%

O=C(O)C1Cc2ccccc2OC1=O (stereo not drawn)
inactive: [1] -18% | [2] -25.6% | [3] -16.7% | [4] 0.6% | [5] 0.35% | [6] -21.6%

[NH-]C(CC(N)=O)C(=O)O.[NH-]C(CC(N)=O)C(=O)O.[Zn+2] (stereo not drawn)
inactive: [1] -3.15% | [2] -2.05% | [3] -3.9% | [4] -18.1% | [5] -2.75% | [6] 5.25%

NC(CCCCN=Cc1nc(-c2ccccc2)oc1O)C(=O)O (stereo not drawn)
inactive: [1] -33.6% | [2] -52.3% | [3] -50.6% | [4] 21.4% | [5] -27.7% | [6] -47.5%

NC1=Nc2ccccc2Sc2nncn21
inactive: [1] -18.2% | [2] -43.9% | [3] -10.7% | [4] -10.6% | [5] 0.1% | [6] -4.35%

C/C(=N/O)c1sc(-c2nc(C)c(/C(C)=N\O)s2)nc1C
inactive: [1] -1.7% | [2] -19.3% | [3] 4.7% | [4] 4.85% | [5] -6.6% | [6] 3.05%

Cc1n[nH]c(=O)n1N1C(=O)c2ccccc2C1=O
inactive: [1] -1.25% | [2] -10.1% | [3] -25.7% | [4] -3.45% | [5] -19.6% | [6] -26.6%

N#CC(=Nc1ccccc1N(C(=O)c1ccccc1)C(=O)c1ccccc1)c1ccccc1
inactive: [1] -21.3% | [2] -19.4% | [3] -30.4% | [4] 2.95% | [5] -51.5% | [6] -38.4%

CN(C)CCCNc1ccnc2cc([N+](=O)[O-])ccc12
inactive: [1] 10.2% | [2] 3.3% | [3] 4.4% | [4] -4.1% | [5] -1.3% | [6] -17.1%

CCC1CN2N=Cc3ccccc3C2=N1 (stereo not drawn)
inactive: [1] -13.7% | [2] 5.35% | [3] -5% | [4] -43.5% | [5] -22.7% | [6] -15.8%

CC(=O)Nc1ccc(S(=O)(=O)NNC(=O)NNS(=O)(=O)c2ccc(NC(C)=O)cc2)cc1
inactive: [1] -6.15% | [2] -7.2% | [3] -11.5% | [4] 2.5% | [5] -7% | [6] -10.4%

Cc1ccc(S(=O)(=O)NC(=O)C2S(=O)(=O)OCCOS2(=O)=O)cc1
inactive: [1] -2.75% | [2] 4.15% | [3] -7.1% | [4] -1.85% | [5] -11.3% | [6] -16.4%

Cc1ccc(S(=O)(=O)NC(=O)NCCCS(C)=O)cc1 (stereo not drawn)
inactive: [1] -3.5% | [2] -6.5% | [3] 6.8% | [4] -7.8% | [5] 2.9% | [6] 10.3%

CCN(CC)CC1CCCCN1 (stereo not drawn)
inactive: [1] -10.1% | [2] -15.7% | [3] 1.95% | [4] 29.6% | [5] 1.4% | [6] 2.55%

COc1ccc2c(C)cc(N/N=C(\C)C=O)nc2c1
inactive: [1] 19.9% | [2] 19.4% | [3] 18.8% | [4] 11.9% | [5] 10.8% | [6] -9.45%

CCOC(=O)Cc1cc(=O)oc2cc(O)ccc12
inactive: [1] -22.9% | [2] 2.3% | [3] 4.1% | [4] 22.7% | [5] -1.8% | [6] -1.1%

Clc1ccc2noc(-c3ccccc3)c2c1
inactive: [1] 22.6% | [2] 3.05% | [3] 4% | [4] 0.85% | [5] 0.7% | [6] 23.6%

O=C1Nc2ccccc2C1=Nc1cccc2ncccc12
inactive: [1] 3.35% | [2] -7.75% | [3] -11.1% | [4] -4.5% | [5] 8.7% | [6] 15.4%

C=C1CC(CC(=O)C(C)CC2CC(=C)C(=O)O2)OC1=O (stereo not drawn)
inactive: [1] 14.1% | [2] -30.9% | [3] 14.9% | [4] 8.4% | [5] 24.5% | [6] 26.3%
